Assays:
Test in all cases: DAPPL (digital affinity profiling via proximity ligation, sequencing); 10 mM Tris-HCl pH 7.5, 50 mM NaCl, 1 mM DTT, 4% glycerol, room temperature, 30 min; GST-TFs on glutathione beads, 16-mer random dsDNA library, 0.1% formaldehyde crosslink after washing; high values mean tight binding
[1] = molecular target: T1, FEV (Homo sapiens, UniProt Q99581 1-238); settings: protein: recombinant; tags: N-terminal GST; dsDNA, one strand shown
T1 sequence: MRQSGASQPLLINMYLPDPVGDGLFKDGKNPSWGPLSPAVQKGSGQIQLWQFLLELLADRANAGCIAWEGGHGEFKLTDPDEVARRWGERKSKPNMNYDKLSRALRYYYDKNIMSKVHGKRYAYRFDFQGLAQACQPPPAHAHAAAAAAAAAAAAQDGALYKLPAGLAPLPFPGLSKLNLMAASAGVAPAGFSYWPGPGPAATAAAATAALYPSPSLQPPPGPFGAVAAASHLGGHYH
How it was run: (§1)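 After expression in yeast as GST fusions, human transcription factors were bound to glutathione beads, DNA-barcoded and mixed with a tag-only sample. The pools were incubated with 200 nmole of a 16-mer random double-stranded DNA library in Tris/NaCl/DTT/glycerol buffer (30 min, room temperature), washed and crosslinked with 0.1% formaldehyde. Proximity ligation with BsaI/T4 ligase ran for 1 h at 37 °C, before PCR amplification and sequencing on an Illumina NextSeq500. Binding signal is a hexamer's read frequency for a factor divided by its frequency for the tag-only sample.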

[2] = molecular target: ETV5 (Homo sapiens, UniProt P41161 1-510); settings: protein: recombinant; tags: N-terminal GST; dsDNA, one strand shown
How it was run: as §1

[3] = molecular target: HSF1 (Homo sapiens, UniProt Q00613 1-529); settings: protein: recombinant; tags: N-terminal GST; chain copies: 3; dsDNA, one strand shown
How it was run: as §1

[4] = molecular target: T2, SPIC (Homo sapiens, UniProt Q8N5J4 1-248); settings: protein: recombinant; tags: N-terminal GST; dsDNA, one strand shown
T2 sequence: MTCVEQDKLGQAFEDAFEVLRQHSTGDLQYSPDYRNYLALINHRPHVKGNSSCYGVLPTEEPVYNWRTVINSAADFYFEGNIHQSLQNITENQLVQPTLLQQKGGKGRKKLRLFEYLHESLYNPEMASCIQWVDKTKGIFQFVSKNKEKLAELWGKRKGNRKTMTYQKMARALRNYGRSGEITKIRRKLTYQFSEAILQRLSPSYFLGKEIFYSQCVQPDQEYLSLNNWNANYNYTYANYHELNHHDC
How it was run: as §1

[5] = molecular target: ELF4 (Homo sapiens, UniProt Q99607 1-663); settings: protein: recombinant; tags: N-terminal GST; dsDNA, one strand shown
How it was run: as §1

[6] = molecular target: T3, ELK4 (Homo sapiens, UniProt P28324-2 1-405); settings: protein: recombinant; tags: N-terminal GST; dsDNA, one strand shown
T3 sequence: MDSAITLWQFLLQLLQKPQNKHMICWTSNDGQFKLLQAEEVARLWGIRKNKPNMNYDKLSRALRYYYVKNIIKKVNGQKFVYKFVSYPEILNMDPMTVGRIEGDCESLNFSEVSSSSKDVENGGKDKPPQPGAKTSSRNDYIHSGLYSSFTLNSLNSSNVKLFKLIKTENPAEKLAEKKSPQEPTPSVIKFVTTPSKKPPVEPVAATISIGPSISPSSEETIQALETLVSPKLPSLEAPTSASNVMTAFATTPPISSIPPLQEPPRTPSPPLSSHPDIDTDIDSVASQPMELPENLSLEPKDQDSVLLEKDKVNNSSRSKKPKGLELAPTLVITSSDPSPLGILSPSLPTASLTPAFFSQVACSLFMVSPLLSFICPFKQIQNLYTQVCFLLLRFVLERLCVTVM
How it was run: as §1

[7] = molecular target: T4, ETV2 (Homo sapiens, UniProt O00321 1-342); settings: protein: recombinant; tags: N-terminal GST; dsDNA, one strand shown
T4 sequence: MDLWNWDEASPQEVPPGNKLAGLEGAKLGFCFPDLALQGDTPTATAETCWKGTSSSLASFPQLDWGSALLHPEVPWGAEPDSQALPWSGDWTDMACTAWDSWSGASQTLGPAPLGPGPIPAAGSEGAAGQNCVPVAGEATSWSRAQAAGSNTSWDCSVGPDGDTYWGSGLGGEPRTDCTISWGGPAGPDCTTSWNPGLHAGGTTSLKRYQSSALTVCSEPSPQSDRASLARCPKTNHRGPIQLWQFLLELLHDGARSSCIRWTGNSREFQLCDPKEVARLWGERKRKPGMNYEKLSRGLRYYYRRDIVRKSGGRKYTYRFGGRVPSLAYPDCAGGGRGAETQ
How it was run: as §1

[8] = molecular target: T5, ELF3 (Homo sapiens, UniProt P78545 1-371); settings: protein: recombinant; tags: N-terminal GST; dsDNA, one strand shown
T5 sequence: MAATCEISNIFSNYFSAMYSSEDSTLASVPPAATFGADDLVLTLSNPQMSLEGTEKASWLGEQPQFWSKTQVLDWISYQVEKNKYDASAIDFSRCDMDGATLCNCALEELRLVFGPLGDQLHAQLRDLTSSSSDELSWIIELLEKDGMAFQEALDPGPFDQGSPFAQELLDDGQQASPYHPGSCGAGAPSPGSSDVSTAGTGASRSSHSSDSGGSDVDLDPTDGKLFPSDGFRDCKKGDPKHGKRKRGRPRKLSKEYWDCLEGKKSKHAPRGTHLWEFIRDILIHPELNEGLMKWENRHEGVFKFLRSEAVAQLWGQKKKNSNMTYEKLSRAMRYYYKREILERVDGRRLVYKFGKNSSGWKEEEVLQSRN
How it was run: as §1

[9] = molecular target: CRX (Homo sapiens, UniProt O43186 1-299); settings: protein: recombinant; tags: N-terminal GST; dsDNA, one strand shown
How it was run: as §1

[10] = molecular target: ETV1 (Homo sapiens, UniProt P50549 1-477); settings: protein: recombinant; tags: N-terminal GST; dsDNA, one strand shown
How it was run: as §1

[11] = molecular target: T6, ERF (Homo sapiens, UniProt P50548 1-548); settings: protein: recombinant; tags: N-terminal GST; dsDNA, one strand shown
T6 sequence: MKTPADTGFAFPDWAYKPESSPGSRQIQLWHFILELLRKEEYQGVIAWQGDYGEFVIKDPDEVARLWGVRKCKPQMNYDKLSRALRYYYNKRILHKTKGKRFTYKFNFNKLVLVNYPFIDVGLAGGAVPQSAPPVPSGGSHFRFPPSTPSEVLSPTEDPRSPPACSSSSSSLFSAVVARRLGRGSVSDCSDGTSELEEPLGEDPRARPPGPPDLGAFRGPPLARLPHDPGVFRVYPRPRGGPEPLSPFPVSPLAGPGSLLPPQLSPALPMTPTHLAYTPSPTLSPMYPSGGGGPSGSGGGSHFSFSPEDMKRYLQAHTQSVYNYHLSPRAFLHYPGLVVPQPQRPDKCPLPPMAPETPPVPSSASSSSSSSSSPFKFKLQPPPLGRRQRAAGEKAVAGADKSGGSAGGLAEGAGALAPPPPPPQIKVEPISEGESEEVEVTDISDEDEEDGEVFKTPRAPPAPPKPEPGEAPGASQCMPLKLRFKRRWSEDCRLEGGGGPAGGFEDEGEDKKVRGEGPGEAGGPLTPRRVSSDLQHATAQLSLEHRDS
How it was run: as §1

[12] = molecular target: T7, ETV3L (Homo sapiens, UniProt Q6ZN32 1-361); settings: protein: recombinant; tags: N-terminal GST; dsDNA, one strand shown
T7 sequence: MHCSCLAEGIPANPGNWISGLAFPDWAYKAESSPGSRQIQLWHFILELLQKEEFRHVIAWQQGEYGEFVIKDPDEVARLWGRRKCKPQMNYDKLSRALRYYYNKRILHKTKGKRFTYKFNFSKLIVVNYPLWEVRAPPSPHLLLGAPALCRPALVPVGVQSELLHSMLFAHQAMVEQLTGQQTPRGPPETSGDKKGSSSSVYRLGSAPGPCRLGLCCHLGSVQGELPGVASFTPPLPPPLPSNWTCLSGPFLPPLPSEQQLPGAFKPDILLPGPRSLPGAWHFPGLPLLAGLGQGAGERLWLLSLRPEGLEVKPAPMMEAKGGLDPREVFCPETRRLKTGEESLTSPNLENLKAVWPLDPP
How it was run: as §1

[13] = molecular target: T8, ETS2 (Homo sapiens, UniProt P15036 1-469); settings: protein: recombinant; tags: N-terminal GST; dsDNA, one strand shown
T8 sequence: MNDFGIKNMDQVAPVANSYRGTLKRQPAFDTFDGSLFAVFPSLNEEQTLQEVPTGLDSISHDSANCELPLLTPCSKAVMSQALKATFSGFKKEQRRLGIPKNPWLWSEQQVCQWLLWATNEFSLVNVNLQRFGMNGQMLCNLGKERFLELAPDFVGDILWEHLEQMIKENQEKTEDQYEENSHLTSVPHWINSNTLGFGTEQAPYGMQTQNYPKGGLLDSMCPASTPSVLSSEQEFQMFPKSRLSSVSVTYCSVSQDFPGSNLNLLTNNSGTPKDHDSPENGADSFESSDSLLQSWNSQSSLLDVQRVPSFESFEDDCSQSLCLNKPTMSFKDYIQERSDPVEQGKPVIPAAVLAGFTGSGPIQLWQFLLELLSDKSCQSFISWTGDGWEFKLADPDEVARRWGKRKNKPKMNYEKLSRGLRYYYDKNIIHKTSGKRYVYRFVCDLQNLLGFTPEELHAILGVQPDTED
How it was run: as §1

[14] = molecular target: T9, SPDEF (Homo sapiens, UniProt O95238 1-335); settings: protein: recombinant; tags: N-terminal GST; dsDNA, one strand shown
T9 sequence: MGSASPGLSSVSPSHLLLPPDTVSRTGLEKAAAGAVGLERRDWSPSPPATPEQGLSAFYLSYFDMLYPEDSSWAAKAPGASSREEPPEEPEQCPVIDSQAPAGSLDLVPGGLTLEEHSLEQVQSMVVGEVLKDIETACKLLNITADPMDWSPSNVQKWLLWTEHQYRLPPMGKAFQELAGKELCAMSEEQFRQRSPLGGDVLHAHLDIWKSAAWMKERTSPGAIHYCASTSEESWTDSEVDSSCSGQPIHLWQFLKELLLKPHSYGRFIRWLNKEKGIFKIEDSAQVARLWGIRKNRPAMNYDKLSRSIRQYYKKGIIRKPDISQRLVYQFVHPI
How it was run: as §1

[15] = molecular target: T10, ETV7 (Homo sapiens, UniProt Q9Y603 1-341); settings: protein: recombinant; tags: N-terminal GST; dsDNA, one strand shown
T10 sequence: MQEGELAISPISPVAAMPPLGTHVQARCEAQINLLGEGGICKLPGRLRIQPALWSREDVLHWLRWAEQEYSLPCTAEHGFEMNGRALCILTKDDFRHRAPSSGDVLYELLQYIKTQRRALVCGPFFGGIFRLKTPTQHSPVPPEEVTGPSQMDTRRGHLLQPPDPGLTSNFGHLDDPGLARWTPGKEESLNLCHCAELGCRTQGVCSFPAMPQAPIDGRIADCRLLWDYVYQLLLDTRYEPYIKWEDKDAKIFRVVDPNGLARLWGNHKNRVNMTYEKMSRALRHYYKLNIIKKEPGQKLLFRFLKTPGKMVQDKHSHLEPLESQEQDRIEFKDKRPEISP
How it was run: as §1

[16] = molecular target: T11, ELF5 (Homo sapiens, UniProt Q9UKW6-2 1-255); settings: protein: recombinant; tags: N-terminal GST; dsDNA, one strand shown
T11 sequence: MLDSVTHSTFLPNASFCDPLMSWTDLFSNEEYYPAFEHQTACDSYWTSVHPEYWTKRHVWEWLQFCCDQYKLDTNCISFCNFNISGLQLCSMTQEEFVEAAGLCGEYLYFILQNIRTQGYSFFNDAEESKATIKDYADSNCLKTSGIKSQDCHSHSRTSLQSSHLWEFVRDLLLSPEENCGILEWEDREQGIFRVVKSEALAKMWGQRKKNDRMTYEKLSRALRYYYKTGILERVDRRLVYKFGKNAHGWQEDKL
How it was run: as §1

[17] = molecular target: T12, ETV3 (Homo sapiens, UniProt P41162-2 1-143); settings: protein: recombinant; tags: N-terminal GST; dsDNA, one strand shown
T12 sequence: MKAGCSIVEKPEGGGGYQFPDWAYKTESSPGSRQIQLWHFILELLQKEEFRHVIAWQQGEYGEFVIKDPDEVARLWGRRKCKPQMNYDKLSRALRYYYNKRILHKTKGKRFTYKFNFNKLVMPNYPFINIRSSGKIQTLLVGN
How it was run: as §1

[18] = molecular target: ETV6 (Homo sapiens, UniProt P41212 1-452); settings: protein: recombinant; tags: N-terminal GST; dsDNA, one strand shown
How it was run: as §1

Sequence of ELF4 (Q99607 whole entry): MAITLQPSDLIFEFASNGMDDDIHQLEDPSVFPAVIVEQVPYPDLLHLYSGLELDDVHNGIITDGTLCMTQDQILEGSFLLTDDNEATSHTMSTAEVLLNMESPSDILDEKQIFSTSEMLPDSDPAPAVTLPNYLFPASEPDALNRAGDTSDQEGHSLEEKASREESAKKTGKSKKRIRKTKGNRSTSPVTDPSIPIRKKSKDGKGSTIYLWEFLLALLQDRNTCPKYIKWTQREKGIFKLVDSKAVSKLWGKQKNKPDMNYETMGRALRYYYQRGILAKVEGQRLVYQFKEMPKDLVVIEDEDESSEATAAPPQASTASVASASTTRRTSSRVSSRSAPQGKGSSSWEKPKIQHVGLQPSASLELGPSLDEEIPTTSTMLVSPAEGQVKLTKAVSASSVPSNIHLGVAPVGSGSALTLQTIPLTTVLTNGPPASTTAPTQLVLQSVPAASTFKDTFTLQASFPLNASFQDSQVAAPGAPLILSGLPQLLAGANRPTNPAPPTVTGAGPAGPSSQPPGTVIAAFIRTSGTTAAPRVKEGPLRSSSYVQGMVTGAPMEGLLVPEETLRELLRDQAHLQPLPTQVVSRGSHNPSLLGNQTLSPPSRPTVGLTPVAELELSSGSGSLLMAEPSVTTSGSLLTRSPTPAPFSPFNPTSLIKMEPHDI
Sequence of ETV6 (P41212 whole entry): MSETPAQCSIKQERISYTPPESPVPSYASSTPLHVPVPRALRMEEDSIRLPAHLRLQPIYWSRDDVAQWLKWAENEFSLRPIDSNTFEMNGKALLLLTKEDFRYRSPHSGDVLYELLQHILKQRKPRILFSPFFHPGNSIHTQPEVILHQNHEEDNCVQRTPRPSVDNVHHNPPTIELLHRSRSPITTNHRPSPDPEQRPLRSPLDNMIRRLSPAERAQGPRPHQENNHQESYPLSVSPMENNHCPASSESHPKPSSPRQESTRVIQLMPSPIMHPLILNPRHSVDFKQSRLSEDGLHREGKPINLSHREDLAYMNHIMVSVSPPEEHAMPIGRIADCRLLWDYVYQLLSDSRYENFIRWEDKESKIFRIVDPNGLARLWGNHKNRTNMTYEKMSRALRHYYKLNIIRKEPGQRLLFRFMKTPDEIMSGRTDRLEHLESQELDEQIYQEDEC
Sequence of ETV5 (P41161 whole entry): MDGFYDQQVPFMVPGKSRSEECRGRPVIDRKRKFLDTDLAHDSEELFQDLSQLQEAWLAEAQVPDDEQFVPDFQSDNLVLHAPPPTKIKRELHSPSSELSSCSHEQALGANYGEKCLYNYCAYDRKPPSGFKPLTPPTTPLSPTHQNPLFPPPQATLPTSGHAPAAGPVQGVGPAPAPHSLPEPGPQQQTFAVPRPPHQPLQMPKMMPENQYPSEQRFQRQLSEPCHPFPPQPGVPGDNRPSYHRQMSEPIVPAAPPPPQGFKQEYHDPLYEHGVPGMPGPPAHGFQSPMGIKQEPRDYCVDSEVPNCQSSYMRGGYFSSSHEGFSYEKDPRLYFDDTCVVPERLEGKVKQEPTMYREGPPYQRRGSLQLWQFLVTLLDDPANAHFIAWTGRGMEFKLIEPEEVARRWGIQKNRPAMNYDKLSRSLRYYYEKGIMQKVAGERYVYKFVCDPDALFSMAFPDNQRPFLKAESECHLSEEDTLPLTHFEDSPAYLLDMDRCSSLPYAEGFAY
Sequence of HSF1 (Q00613 whole entry): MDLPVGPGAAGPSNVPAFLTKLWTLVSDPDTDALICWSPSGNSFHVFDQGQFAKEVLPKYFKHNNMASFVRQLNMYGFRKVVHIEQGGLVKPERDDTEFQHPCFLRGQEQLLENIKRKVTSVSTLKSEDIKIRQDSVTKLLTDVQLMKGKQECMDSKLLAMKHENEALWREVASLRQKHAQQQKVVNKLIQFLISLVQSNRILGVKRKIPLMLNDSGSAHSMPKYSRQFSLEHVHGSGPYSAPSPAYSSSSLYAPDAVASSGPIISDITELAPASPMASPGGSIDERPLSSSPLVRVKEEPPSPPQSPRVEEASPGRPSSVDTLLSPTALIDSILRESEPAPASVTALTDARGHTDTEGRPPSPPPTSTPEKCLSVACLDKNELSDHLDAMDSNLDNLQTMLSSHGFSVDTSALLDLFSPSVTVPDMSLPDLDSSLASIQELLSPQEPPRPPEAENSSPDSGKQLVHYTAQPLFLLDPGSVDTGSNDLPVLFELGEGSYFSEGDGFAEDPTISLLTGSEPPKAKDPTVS
Sequence of CRX (O43186 whole entry): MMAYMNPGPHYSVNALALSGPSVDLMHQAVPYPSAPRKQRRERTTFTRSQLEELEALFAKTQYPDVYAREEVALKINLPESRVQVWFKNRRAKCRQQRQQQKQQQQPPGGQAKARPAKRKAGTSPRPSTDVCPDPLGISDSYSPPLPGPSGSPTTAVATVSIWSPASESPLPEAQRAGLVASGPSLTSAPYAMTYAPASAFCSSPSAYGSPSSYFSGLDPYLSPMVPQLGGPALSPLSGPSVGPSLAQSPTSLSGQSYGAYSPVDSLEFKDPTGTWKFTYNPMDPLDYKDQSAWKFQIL
Sequence of ETV1 (P50549 whole entry): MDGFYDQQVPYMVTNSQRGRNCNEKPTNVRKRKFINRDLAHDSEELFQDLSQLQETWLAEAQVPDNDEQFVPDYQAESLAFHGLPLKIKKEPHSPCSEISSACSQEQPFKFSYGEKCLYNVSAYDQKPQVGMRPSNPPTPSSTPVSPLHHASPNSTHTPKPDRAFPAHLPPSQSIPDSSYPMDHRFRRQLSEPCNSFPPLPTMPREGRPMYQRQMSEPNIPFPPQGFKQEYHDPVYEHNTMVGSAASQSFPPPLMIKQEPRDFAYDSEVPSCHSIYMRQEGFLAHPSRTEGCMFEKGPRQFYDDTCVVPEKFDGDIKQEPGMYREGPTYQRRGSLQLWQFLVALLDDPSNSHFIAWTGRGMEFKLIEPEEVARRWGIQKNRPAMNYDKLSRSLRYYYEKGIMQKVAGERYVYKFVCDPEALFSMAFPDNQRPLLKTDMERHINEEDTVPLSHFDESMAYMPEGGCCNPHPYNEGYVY

Sequence: TAACTG
- binding signal [1]: 1.28 fold enrichment (6-mer frequency, TF over GST control)
- binding signal [2]: 1.22 fold enrichment (6-mer frequency, TF over GST control)
- binding signal [3]: 1.25 fold enrichment (6-mer frequency, TF over GST control)
- binding signal [4]: 1.42 fold enrichment (6-mer frequency, TF over GST control)
- binding signal [5]: 1.19 fold enrichment (6-mer frequency, TF over GST control)
- binding signal [6]: 1.23 fold enrichment (6-mer frequency, TF over GST control)
- binding signal [7]: 1.31 fold enrichment (6-mer frequency, TF over GST control)
- binding signal [8]: 1.47 fold enrichment (6-mer frequency, TF over GST control)
- binding signal [9]: 1.5 fold enrichment (6-mer frequency, TF over GST control)
- binding signal [10]: 1.09 fold enrichment (6-mer frequency, TF over GST control)
- binding signal [11]: 1.11 fold enrichment (6-mer frequency, TF over GST control)
- binding signal [12]: 1.23 fold enrichment (6-mer frequency, TF over GST control)
- binding signal [13]: 1.31 fold enrichment (6-mer frequency, TF over GST control)
- binding signal [14]: 1.2 fold enrichment (6-mer frequency, TF over GST control)
- binding signal [15]: 1.28 fold enrichment (6-mer frequency, TF over GST control)
- binding signal [16]: 1.16 fold enrichment (6-mer frequency, TF over GST control)
- binding signal [17]: 1.25 fold enrichment (6-mer frequency, TF over GST control)
- binding signal [18]: 1.26 fold enrichment (6-mer frequency, TF over GST control)
